Structures are written as SMILES.

Broadly, the Inhibition is the relative decrease from the control value, in per cent. Read a high Inhibition as a strong effect.

This experiment has as its system HepG2. The experiment can be described thus: GSK_TCMDC: Percent inhibition of human HepG2 cell line. Test compounds present at 10uM. It is filed as functional.
As for `Cc1cc(O)c2c(c1)OC(C)(C)C=C2C1=CCN(Cc2ccccc2)CC1`, the Inhibition was 0%. The value for `CN(C)CCOC(=O)C1(O)CCC2CC1C2(C)C.Cl` (stereo unspecified) was 10%. Compound `COc1cccc(C(=O)N2CCOC(CCN3CCC(c4ccccc4)CC3)(c3ccc(Cl)c(Cl)c3)C2)c1` (stereo unspecified) had an Inhibition of 38%. The same measure for `CC(=O)Nc1ccc(CNCCc2ccc(NC(=O)c3cc(Cl)cc(Cl)c3)cc2)cc1`: 10%.

As to `Nc1ccnc(N2CCC(CCOc3cc(C(F)(F)F)nc4c(C(F)(F)F)cccc34)CC2)c1`, the Inhibition stood at 35%. The same measure for `CNc1ccc(CNCc2ccc(-c3ccc(-c4nc5cc(C(F)(F)F)ccc5[nH]4)cc3)cc2)cc1.O=C(O)C(F)(F)F`: 53%. The same measure for `Cc1ccc2sc(N3CCN(C(=O)c4ccc([N+](=O)[O-])o4)CC3)nc2c1C`: 0%; for `N#Cc1cccc(NC(=O)c2cccc(S(=O)(=O)NC3CCN(CC4CCCCC4)C3)c2)c1.O=C(O)C(F)(F)F` (stereo unspecified): 29%; for `Cc1cc(CNCCCCCCNCc2ccc(Cl)cc2)ccc1O`: 23%. `Cc1ccccc1Nc1nc(NCCCO)c2ccccc2n1.Cl` showed an Inhibition of 0%.

As for `CC[C@@]1(O)C(=O)OCc2c1cc1n(c2=O)Cc2c-1nc1cc3c(cc1c2CN1CCN(C)CC1)OCCO3.Cl`, the Inhibition is given as 79%. The value for `Cl.O=c1cc(NCCCNCc2ccc(Cl)c(Cl)c2)[nH]c2ccc(Cl)cc12` was 11%. In turn, `Fc1ccc2[nH]c(-c3cccc(-c4ccc(CN5CCCCC5)cc4)c3)nc2c1.O=C(O)C(F)(F)F` came in with an Inhibition of 46%. The value for `COc1ccc(NC(=O)Nc2ccc(-c3ccccc3)cc2Cl)cc1N1CCN(C)CC1` was 40%; that for `CC(C)COc1ccc(Cl)cc1Cc1ccc(-c2nc3ccc(F)c(F)c3[nH]2)o1` was 26%. The same measure for `Cl.c1cc(CNC2Cc3ccccc3C2)cc(-c2cnc(N3CCNCC3)nc2)c1`: 43%; for `Cc1ccc(NC(=O)c2ccc(CN3CCCN(Cc4cccc(O)c4)CC3)cc2)cc1.O=C(O)C(F)(F)F`: 39%.

As for `COc1cc2c(cc1OC)-c1cc(=Nc3c(C)cc(C)cc3C)n(C)c(=O)n1CC2.Cl`, the Inhibition was found to be 14%. The same measure for `C=C(C)CSc1nc2c(c(=O)n1CCc1ccccc1)C1(CCCC1)Cc1ccccc1-2`: 14%; for `CN(C)S(=O)(=O)c1ccc(Nc2nc(NCCC3C=NC=N3)nc3cc[nH]c(=O)c23)cc1` (stereo unspecified): 8%. The value for `CN(C)c1ccc(CN2CCC(NC(=O)c3ccc(-c4ccc(N(C)C)cc4)s3)CC2)cc1.O=C(O)C(F)(F)F` was 24%; that for `CCOc1ccc(-c2nonc2NC(=O)c2ccccc2F)cc1OCC` was 0%. In turn, `O=C(Nc1ccc(F)cc1)c1nc2ccccc2nc1Cl` yielded an Inhibition of 44%. The value for `Cc1ccccc1C1CCN(c2ncc(C(=O)NC3CC3)cc2Cl)CC1.O=C(O)C(F)(F)F` was 22%.

In turn, `CCOC(=O)c1c(-c2ccccc2)nc2c(sc3ccccc32)c1O` had an Inhibition of 2%. The value for `O=C(Nc1ccc2ccccc2c1)N(CCCn1ccnc1)Cc1csc(-c2ccc(CNCc3ccccc3)cc2)n1.O=C(O)C(F)(F)F` was 10%.

Source of the values: ChEMBL document CHEMBL1157539, “Thousands of chemical starting points for antimalarial lead identification” (Nature, 2010).
